# Experimental data reported in article PMC7862700, “An all-to-all approach to the identification of sequence-specific readers for epigenetic DNA modifications on cytosine”.
# Columns and labels:
# Experiment in all cases: DAPPL (digital affinity profiling via proximity ligation, sequencing); 10 mM Tris-HCl pH 7.5, 50 mM NaCl, 1 mM DTT, 4% glycerol, room temperature, 30 min; GST-TFs on glutathione beads, 16-mer random dsDNA library, 0.1% formaldehyde crosslink after washing; high values mean tight binding
# FEV = biological target: T1, FEV (Homo sapiens, UniProt Q99581 1-238); conditions: protein: recombinant; tags: N-terminal GST; dsDNA, one strand shown
# T1 sequence: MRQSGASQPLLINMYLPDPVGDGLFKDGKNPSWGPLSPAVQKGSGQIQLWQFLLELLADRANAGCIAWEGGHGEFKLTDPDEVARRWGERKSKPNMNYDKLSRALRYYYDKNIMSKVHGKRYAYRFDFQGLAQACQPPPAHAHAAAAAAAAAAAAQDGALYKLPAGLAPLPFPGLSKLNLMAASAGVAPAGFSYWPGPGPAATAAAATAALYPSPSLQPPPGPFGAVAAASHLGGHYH
# Procedure, shortened: (§1)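 GST fusions of human transcription factors were expressed in yeast and captured with glutathione beads. Once given DNA barcodes and pooled alongside a tag-only sample, they were incubated for 30 min at room temperature with 200 nmole of a random double-stranded 16-mer DNA library in Tris/NaCl/DTT/glycerol buffer, then washed, crosslinked (0.1% formaldehyde), proximity-ligated, PCR-amplified and sequenced on an Illumina NextSeq500. The binding signal of each hexamer is its read frequency for a factor divided by its frequency for the tag-only sample.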
# ETV5 = ETV5 (Homo sapiens, UniProt P41161 1-510); conditions: protein: recombinant; tags: N-terminal GST; dsDNA, one strand shown
# Procedure, shortened: as §1
# HSF1 = HSF1 (Homo sapiens, UniProt Q00613 1-529); conditions: protein: recombinant; tags: N-terminal GST; chain copies: 3; dsDNA, one strand shown
# Procedure, shortened: as §1
# SPIC = biological target: T2, SPIC (Homo sapiens, UniProt Q8N5J4 1-248); conditions: protein: recombinant; tags: N-terminal GST; dsDNA, one strand shown
# T2 sequence: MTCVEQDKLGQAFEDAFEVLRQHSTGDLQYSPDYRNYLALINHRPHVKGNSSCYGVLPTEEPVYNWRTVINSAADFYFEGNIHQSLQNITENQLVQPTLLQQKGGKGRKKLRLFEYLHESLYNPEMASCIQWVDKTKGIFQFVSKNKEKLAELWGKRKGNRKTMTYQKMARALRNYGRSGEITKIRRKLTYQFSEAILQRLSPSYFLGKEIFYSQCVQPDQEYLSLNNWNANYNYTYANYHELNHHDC
# Procedure, shortened: as §1
# ELF4 = ELF4 (Homo sapiens, UniProt Q99607 1-663); conditions: protein: recombinant; tags: N-terminal GST; dsDNA, one strand shown
# Procedure, shortened: as §1
# ELK4 = biological target: T3, ELK4 (Homo sapiens, UniProt P28324-2 1-405); conditions: protein: recombinant; tags: N-terminal GST; dsDNA, one strand shown
# T3 sequence: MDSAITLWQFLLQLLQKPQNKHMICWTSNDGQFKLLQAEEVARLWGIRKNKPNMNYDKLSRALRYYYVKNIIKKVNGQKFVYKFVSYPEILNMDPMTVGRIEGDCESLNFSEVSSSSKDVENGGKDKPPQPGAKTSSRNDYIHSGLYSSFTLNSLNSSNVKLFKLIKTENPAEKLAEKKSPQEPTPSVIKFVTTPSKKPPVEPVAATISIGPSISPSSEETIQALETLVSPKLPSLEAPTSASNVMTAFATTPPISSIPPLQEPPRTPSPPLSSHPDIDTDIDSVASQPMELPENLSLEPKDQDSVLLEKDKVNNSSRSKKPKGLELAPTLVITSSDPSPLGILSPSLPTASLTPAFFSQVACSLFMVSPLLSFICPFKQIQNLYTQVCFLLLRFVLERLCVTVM
# Procedure, shortened: as §1
# ETV2 = biological target: T4, ETV2 (Homo sapiens, UniProt O00321 1-342); conditions: protein: recombinant; tags: N-terminal GST; dsDNA, one strand shown
# T4 sequence: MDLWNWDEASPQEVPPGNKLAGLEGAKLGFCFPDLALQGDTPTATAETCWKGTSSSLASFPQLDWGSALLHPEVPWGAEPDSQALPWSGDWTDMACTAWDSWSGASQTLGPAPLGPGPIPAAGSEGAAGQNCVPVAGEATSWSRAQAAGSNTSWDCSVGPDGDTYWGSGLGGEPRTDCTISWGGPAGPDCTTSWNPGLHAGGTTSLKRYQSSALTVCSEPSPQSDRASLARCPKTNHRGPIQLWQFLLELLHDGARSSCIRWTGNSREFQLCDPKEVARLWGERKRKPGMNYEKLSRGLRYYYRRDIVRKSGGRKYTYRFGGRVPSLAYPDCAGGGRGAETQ
# Procedure, shortened: as §1
# ELF3 = biological target: T5, ELF3 (Homo sapiens, UniProt P78545 1-371); conditions: protein: recombinant; tags: N-terminal GST; dsDNA, one strand shown
# T5 sequence: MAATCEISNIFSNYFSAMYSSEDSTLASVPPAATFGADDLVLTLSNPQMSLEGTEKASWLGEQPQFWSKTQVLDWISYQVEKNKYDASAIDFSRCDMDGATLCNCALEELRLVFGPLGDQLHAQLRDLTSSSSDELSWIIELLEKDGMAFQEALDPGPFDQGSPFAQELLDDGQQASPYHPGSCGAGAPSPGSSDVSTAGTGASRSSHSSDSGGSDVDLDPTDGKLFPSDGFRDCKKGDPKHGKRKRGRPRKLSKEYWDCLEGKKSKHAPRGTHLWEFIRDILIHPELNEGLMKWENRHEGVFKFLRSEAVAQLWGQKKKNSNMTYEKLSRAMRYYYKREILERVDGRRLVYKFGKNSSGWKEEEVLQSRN
# Procedure, shortened: as §1
# CRX = CRX (Homo sapiens, UniProt O43186 1-299); conditions: protein: recombinant; tags: N-terminal GST; dsDNA, one strand shown
# Procedure, shortened: as §1
# ETV1 = ETV1 (Homo sapiens, UniProt P50549 1-477); conditions: protein: recombinant; tags: N-terminal GST; dsDNA, one strand shown
# Procedure, shortened: as §1
# Chain of ETV1 (P50549 whole entry): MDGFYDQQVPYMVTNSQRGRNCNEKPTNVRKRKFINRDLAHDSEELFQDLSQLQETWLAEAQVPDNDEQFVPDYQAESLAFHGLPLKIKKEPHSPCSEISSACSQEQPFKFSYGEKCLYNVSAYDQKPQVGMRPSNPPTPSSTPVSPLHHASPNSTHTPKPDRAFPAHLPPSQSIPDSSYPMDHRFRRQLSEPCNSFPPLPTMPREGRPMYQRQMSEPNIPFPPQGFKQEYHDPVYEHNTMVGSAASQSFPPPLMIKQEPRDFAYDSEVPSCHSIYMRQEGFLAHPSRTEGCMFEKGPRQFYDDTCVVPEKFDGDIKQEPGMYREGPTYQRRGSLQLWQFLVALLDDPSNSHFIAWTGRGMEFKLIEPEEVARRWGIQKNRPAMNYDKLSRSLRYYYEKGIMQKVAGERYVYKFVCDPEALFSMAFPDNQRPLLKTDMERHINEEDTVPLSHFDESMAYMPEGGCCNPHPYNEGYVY
# Chain of CRX (O43186 whole entry): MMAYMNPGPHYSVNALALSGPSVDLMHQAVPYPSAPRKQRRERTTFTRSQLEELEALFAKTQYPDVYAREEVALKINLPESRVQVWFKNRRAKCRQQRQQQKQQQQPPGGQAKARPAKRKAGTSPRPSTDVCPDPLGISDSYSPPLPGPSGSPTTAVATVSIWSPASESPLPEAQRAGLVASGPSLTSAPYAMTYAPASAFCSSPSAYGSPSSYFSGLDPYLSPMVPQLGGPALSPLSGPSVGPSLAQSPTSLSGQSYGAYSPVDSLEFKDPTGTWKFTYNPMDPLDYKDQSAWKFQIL
# Chain of HSF1 (Q00613 whole entry): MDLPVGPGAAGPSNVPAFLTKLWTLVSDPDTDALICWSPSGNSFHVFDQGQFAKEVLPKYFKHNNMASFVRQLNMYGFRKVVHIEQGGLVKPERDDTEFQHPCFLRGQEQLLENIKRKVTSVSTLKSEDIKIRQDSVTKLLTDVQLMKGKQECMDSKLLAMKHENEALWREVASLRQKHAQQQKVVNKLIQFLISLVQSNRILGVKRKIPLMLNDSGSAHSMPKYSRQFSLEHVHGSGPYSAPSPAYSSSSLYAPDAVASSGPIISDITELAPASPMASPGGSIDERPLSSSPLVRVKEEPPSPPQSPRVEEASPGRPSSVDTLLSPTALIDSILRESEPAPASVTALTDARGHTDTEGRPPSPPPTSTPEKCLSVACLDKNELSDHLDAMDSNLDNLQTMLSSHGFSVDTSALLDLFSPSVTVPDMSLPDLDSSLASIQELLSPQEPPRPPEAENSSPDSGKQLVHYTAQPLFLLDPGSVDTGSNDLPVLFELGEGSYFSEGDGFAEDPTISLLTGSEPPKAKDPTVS
# Chain of ETV5 (P41161 whole entry): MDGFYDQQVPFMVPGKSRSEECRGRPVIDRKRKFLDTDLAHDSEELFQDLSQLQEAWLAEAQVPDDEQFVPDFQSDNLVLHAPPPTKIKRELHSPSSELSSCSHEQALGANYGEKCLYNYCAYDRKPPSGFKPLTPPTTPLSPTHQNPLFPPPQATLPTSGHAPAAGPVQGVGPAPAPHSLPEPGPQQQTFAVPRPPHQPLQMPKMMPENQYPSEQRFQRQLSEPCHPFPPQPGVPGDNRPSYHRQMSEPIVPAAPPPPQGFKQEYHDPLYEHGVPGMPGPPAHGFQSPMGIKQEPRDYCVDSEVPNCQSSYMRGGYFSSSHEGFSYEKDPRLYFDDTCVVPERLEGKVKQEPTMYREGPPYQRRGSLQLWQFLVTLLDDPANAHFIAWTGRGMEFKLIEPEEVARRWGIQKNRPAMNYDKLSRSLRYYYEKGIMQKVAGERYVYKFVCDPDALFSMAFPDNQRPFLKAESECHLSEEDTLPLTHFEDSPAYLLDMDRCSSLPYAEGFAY
# Chain of ELF4 (Q99607 whole entry): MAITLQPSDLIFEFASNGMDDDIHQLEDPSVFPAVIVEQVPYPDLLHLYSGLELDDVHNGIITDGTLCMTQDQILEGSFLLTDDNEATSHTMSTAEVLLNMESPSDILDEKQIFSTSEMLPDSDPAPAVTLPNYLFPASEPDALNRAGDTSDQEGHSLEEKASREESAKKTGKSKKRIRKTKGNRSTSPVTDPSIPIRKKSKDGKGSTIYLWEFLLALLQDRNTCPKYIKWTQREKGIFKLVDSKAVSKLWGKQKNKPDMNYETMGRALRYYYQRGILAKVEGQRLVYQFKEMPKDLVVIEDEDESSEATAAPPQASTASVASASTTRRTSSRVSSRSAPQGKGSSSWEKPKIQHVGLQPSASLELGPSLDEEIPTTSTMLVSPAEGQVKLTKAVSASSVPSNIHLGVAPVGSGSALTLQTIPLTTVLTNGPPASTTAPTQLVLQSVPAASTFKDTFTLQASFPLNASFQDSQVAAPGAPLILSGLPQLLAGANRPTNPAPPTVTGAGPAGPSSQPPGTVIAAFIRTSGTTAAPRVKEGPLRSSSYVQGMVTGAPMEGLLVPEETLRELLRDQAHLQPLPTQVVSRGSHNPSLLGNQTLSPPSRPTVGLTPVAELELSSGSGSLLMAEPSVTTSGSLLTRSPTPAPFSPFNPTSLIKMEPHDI
Sequence,binding signal (FEV),binding signal (ETV5),binding signal (HSF1),binding signal (SPIC),binding signal (ELF4),binding signal (ELK4),binding signal (ETV2),binding signal (ELF3),binding signal (CRX),binding signal (ETV1)
AAAGTA,"1.11 fold enrichment (6-mer frequency, TF over GST control)","1.09 fold enrichment (6-mer frequency, TF over GST control)","1.29 fold enrichment (6-mer frequency, TF over GST control)","1.04 fold enrichment (6-mer frequency, TF over GST control)","1.17 fold enrichment (6-mer frequency, TF over GST control)","1.13 fold enrichment (6-mer frequency, TF over GST control)","1.11 fold enrichment (6-mer frequency, TF over GST control)","1.11 fold enrichment (6-mer frequency, TF over GST control)","1.35 fold enrichment (6-mer frequency, TF over GST control)","1.18 fold enrichment (6-mer frequency, TF over GST control)"
CTCTAT,"1.11 fold enrichment (6-mer frequency, TF over GST control)","1.15 fold enrichment (6-mer frequency, TF over GST control)","1.11 fold enrichment (6-mer frequency, TF over GST control)","1.05 fold enrichment (6-mer frequency, TF over GST control)","1.18 fold enrichment (6-mer frequency, TF over GST control)","1.19 fold enrichment (6-mer frequency, TF over GST control)","1.21 fold enrichment (6-mer frequency, TF over GST control)","1.2 fold enrichment (6-mer frequency, TF over GST control)","1.1 fold enrichment (6-mer frequency, TF over GST control)","1.13 fold enrichment (6-mer frequency, TF over GST control)"
GGGCCT,"1.11 fold enrichment (6-mer frequency, TF over GST control)","1.27 fold enrichment (6-mer frequency, TF over GST control)","1.1 fold enrichment (6-mer frequency, TF over GST control)","1.13 fold enrichment (6-mer frequency, TF over GST control)","1.24 fold enrichment (6-mer frequency, TF over GST control)","1.3 fold enrichment (6-mer frequency, TF over GST control)","1.05 fold enrichment (6-mer frequency, TF over GST control)","1.19 fold enrichment (6-mer frequency, TF over GST control)","1.07 fold enrichment (6-mer frequency, TF over GST control)","1.31 fold enrichment (6-mer frequency, TF over GST control)"
ACGAAT,"1.17 fold enrichment (6-mer frequency, TF over GST control)","1.14 fold enrichment (6-mer frequency, TF over GST control)","1.39 fold enrichment (6-mer frequency, TF over GST control)","1.16 fold enrichment (6-mer frequency, TF over GST control)","1.11 fold enrichment (6-mer frequency, TF over GST control)","1.2 fold enrichment (6-mer frequency, TF over GST control)","1.15 fold enrichment (6-mer frequency, TF over GST control)","1.12 fold enrichment (6-mer frequency, TF over GST control)","1.21 fold enrichment (6-mer frequency, TF over GST control)","1.14 fold enrichment (6-mer frequency, TF over GST control)"
CTATAT,"1.44 fold enrichment (6-mer frequency, TF over GST control)","1.41 fold enrichment (6-mer frequency, TF over GST control)","1.23 fold enrichment (6-mer frequency, TF over GST control)","1.47 fold enrichment (6-mer frequency, TF over GST control)","1.41 fold enrichment (6-mer frequency, TF over GST control)","1.71 fold enrichment (6-mer frequency, TF over GST control)","1.22 fold enrichment (6-mer frequency, TF over GST control)","1.33 fold enrichment (6-mer frequency, TF over GST control)","1.3 fold enrichment (6-mer frequency, TF over GST control)","1.39 fold enrichment (6-mer frequency, TF over GST control)"
CTCGTC,"1.31 fold enrichment (6-mer frequency, TF over GST control)","1.31 fold enrichment (6-mer frequency, TF over GST control)","1.22 fold enrichment (6-mer frequency, TF over GST control)","1.37 fold enrichment (6-mer frequency, TF over GST control)","1.42 fold enrichment (6-mer frequency, TF over GST control)","1.57 fold enrichment (6-mer frequency, TF over GST control)","1.25 fold enrichment (6-mer frequency, TF over GST control)","1.47 fold enrichment (6-mer frequency, TF over GST control)","1.02 fold enrichment (6-mer frequency, TF over GST control)","1.45 fold enrichment (6-mer frequency, TF over GST control)"
TTTATG,"1.26 fold enrichment (6-mer frequency, TF over GST control)","1.36 fold enrichment (6-mer frequency, TF over GST control)","1.37 fold enrichment (6-mer frequency, TF over GST control)","1.5 fold enrichment (6-mer frequency, TF over GST control)","1.21 fold enrichment (6-mer frequency, TF over GST control)","1.16 fold enrichment (6-mer frequency, TF over GST control)","1.34 fold enrichment (6-mer frequency, TF over GST control)","1.37 fold enrichment (6-mer frequency, TF over GST control)","1.74 fold enrichment (6-mer frequency, TF over GST control)","1.32 fold enrichment (6-mer frequency, TF over GST control)"
